In PubChem BioAssay one finds composite z-score and z-score data, which are given here for 5 molecules.

Active and inactive are the calls of the source.

Assay [1] deals with Wnt5a (protein binding on small-molecule microarray). The experiment in a line: small molecules binding Wnt5a protein – biophysical, small-molecule microarray, 635/667 nm fluorescence, primary screen (AID 1142).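 Note: fluorescence read at 667 nm with signal to noise per printed feature.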 As to conditions: 635 nm fluorescence, higher = more signal.
Assay [2] in a line: ATP-based viability of Huh7 replicon cells – cell-based, CellTiter-Glo luminescence, basal, 48 h, cytotoxicity control for HCV replication inhibitor project, primary screen (AID 1143).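 Note: Huh7 hepatoma cells carrying a hepatitis C replication reporter with no stimulus; test concentration not given here.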 The settings on record: higher = more signal, called active from +8 up or from −8 down. (In general: A replicon is a self-replicating genome or part of one, used to study replication in cells.)
Assay [3] can be described thus: basal CRE-LacZ reporter activity in PC12 – cell-based, unstimulated, primary screen (AID 1145). As to conditions: no forskolin, luminescence, 4.5 h, higher = more signal, called active from +8 up or from −8 down.
A short description of assay [4]: forskolin-driven CRE-LacZ activity in PC12 – cell-based, CRE-LacZ reporter, forskolin-stimulated, primary screen (AID 1146).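 Note: PC12 cells with 6xCRE LacZ reporter stimulated by forskolin 10 µM; beta-galactosidase reporter signal reflecting CREB driven transcription.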 As to conditions: luminescence, 4.5 h, higher = more signal, called active from +8 up or from −8 down.
The target of assay [5] is Streptavidin (Streptomyces avidinii) (UniProt P22629). The experiment in a line: compounds binding control protein streptavidin – biophysical, small-molecule microarray, 635/667 nm fluorescence, artefact control for SMM compound annotation, primary screen (AID 1147).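 Note: signal reflects streptavidin binding to arrayed compounds as a control protein.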 As to conditions: higher = more signal.
Sequence of Streptavidin (Streptomyces avidinii) (P22629 whole entry, looked up): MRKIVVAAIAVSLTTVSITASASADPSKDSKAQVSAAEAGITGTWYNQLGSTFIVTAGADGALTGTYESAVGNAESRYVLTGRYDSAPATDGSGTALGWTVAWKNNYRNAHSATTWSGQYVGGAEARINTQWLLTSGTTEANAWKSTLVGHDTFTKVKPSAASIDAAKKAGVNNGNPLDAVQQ
Assay [6] in a line: probe aInhba binding on compound microarray – biochemical, small-molecule microarray, 635/667 nm fluorescence, primary screen (AID 1148).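 Note: score merges 667nm spot fluorescence with signal-to-noise for antibody binding to printed compounds.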 The settings on record: higher = more signal.
The target of assay [7] is Torsin-1A (Homo sapiens) (UniProt O14656). The experiment in a line: TOR1A wild-type binding on microarray – cell lysate, small-molecule microarray, lysate, 635/667 nm, primary screen (AID 1149). As to conditions: COS7 hTOR1A-WT lysate, 635 nm fluorescence, higher = more signal.
Sequence of Torsin-1A (Homo sapiens) (O14656 whole entry, looked up): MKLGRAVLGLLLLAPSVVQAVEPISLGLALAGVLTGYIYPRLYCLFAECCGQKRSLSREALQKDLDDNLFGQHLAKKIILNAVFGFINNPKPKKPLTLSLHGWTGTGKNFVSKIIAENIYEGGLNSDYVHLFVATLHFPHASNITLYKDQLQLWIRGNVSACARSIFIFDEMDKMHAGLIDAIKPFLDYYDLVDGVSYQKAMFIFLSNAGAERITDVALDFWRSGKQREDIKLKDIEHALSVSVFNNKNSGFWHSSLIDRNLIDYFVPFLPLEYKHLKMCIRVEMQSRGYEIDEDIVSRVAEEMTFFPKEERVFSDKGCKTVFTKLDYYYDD
For assay [8] the target is unchanged. The experiment in a line: torsin A mutant lysate binding on microarrays – cell lysate, small-molecule microarray, COS7 lysate, 635/667 nm fluorescence, primary screen (AID 1150).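 Note: score pools 667 nm emission and signal to noise measuring lysate protein binding.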 The settings on record: COS7 hTOR1A mutant lysate, 635 nm fluorescence, higher = more signal.
Assay [9] deals with Sonic hedgehog protein (Shh). The experiment in a line: Sonic hedgehog microarray binding compounds – biochemical, small-molecule microarray, 635/667 nm fluorescence, primary screen (AID 1151).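 Note: Shh protein binding to compounds spotted on small-molecule microarray slides; score combines spot fluorescence intensity with signal-to-noise across triplicate slides.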 The settings on record: 635 nm fluorescence, higher = more signal.
Assay [10] is described as follows: optical density shifts of acrAB sulA E. coli – strain DRC41, OD650, 48 h, E. coli filamentation inducer project, primary screen (AID 1152).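 Note: E. coli MC1000 strain DRC41 lacking acrAB efflux pump and sulA.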 The settings on record: higher = more signal, called active from +8 up or from −8 down.
The nature of assay [11]: probe aLefty1 binding on compound microarray – biochemical, small-molecule microarray, 635/667 nm fluorescence, primary screen (AID 1153).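 Note: score merges spot fluorescence with signal-to-noise ratio from the scanned slide images.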 As to conditions: higher = more signal.
Assay [12] is described as follows: plasmodial surface anion channel blockers, osmotic lysis – cell-based, P. falciparum Indochina, OD700, 1 h, primary screen (AID 1154). As to conditions: P. falciparum Indochina infected RBC osmotic lysis, higher = more signal, called active from +8 up or from −8 down.
Assay [13] is described as follows: plasmodial surface anion channel blockers, osmotic lysis – cell-based, P. falciparum Indochina, OD700, 2 h, primary screen (AID 1155).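 Note: lysis reports solute entry through the parasite surface anion channel PSAC.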 The settings on record: P. falciparum Indochina infected erythrocytes, higher = more signal, called active from +8 up or from −8 down.
Assay [14] can be described thus: changes in parasitized red cell lysis, either direction – P. falciparum Indochina, OD700, 3 h, PSAC antagonist project, primary screen (AID 1156). As to conditions: P. falciparum-infected erythrocytes, osmotic lysis, higher = more signal, called active from +8 up or from −8 down.
Assay [15] is described as follows: plasmodial surface anion channel blockers, osmotic lysis – cell-based, P. falciparum Indochina, OD700, 18 h, primary screen (AID 1157). The settings on record: P. falciparum Indochina infected erythrocytes, osmotic lysis OD700, 18 h; higher = more signal, called active from +8 up or from −8 down.
Assay [16] can be described thus: S6 kinase pathway phospho-S6 level changes – cell-based, A549, cytoblot, luminescence, serum-stimulated, primary screen (AID 1158).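 Note: serum-stimulated A549 lung adenocarcinoma cells; signal is phosphorylated S6 detected by cytoblot immunostaining with HRP secondary.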 As to conditions: 5 h, higher = more signal.
Assay [17] deals with NADPH oxidase 2 (Homo sapiens) (UniProt P04839). The experiment in a line: compounds shifting NOX2 Amplex Red fluorescence – cell-based, HEK293-NOX2, PMA-stimulated, NOX inhibitor project, primary screen (AID 1159). Note: test concentration not given here. The settings on record: 45 min, higher = more signal, called active from +8 up or from −8 down.
Sequence of NADPH oxidase 2 (Homo sapiens) (P04839 whole entry, looked up): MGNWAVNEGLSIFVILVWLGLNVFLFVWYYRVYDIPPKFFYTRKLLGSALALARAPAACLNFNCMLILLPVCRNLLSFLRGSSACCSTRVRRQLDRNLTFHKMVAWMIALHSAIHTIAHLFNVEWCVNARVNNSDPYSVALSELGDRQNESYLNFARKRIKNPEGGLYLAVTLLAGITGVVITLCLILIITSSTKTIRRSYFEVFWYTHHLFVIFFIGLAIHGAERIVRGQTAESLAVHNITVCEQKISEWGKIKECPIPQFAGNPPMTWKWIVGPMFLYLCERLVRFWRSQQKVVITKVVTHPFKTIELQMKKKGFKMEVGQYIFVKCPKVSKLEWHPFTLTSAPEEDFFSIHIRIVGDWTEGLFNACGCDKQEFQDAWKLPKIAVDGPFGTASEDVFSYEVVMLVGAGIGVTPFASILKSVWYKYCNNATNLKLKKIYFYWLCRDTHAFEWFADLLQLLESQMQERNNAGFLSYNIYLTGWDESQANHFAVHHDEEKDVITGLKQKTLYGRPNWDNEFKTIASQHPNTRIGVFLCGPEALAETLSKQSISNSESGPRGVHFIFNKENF
Assay [18] concerns the target NADPH oxidase 4 (Homo sapiens) (UniProt Q9NPH5). The experiment in a line: compounds shifting NOX4 Amplex Red fluorescence – cell-based, HEK293-NOX4, tetracycline-induced, NOX inhibitor project, primary screen (AID 1160). The settings on record: HEK293-NOX4, Amplex Red H2O2 fluorescence, 45 min; higher = more signal, called active from +8 up or from −8 down.
Assay [19] deals with NADPH oxidase 5 (Homo sapiens) (UniProt Q96PH1). The experiment in a line: compounds shifting NOX5 Amplex Red fluorescence – cell-based, HEK293-NOX5, NOX inhibitor project, primary screen (AID 1161). The settings on record: HEK293-NOX5, ionomycin, 45 min, higher = more signal.
Sequence of NADPH oxidase 5 (Homo sapiens) (Q96PH1 whole entry, looked up): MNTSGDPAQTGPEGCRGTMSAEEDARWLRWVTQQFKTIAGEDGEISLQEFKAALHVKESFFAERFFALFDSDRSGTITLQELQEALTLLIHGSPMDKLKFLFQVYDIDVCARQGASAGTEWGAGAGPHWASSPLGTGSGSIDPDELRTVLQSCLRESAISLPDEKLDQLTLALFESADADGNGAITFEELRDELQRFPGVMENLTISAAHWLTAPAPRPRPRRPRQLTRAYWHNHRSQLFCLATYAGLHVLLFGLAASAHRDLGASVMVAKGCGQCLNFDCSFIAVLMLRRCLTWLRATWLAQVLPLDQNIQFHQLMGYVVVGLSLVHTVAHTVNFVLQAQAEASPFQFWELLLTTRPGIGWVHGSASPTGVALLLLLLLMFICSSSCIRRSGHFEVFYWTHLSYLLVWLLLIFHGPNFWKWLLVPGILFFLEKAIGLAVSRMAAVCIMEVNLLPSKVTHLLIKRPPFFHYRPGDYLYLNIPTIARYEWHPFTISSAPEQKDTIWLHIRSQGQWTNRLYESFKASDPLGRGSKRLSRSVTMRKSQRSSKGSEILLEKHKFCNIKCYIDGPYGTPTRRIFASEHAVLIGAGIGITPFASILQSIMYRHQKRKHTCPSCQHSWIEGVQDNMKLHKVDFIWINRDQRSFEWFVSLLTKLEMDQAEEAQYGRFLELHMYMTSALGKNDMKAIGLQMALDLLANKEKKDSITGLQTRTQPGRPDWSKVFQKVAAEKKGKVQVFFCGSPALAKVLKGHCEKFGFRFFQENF
The nature of assay [20]: compound effects on lung adenocarcinoma cell viability – A549, calcein-AM fluorescence, 48 h, basal, profiling panel (AID 1162). Note: test concentration not given here. As to conditions: higher = more signal.

Sequence of NADPH oxidase 4 (Homo sapiens) (Q9NPH5 whole entry, looked up): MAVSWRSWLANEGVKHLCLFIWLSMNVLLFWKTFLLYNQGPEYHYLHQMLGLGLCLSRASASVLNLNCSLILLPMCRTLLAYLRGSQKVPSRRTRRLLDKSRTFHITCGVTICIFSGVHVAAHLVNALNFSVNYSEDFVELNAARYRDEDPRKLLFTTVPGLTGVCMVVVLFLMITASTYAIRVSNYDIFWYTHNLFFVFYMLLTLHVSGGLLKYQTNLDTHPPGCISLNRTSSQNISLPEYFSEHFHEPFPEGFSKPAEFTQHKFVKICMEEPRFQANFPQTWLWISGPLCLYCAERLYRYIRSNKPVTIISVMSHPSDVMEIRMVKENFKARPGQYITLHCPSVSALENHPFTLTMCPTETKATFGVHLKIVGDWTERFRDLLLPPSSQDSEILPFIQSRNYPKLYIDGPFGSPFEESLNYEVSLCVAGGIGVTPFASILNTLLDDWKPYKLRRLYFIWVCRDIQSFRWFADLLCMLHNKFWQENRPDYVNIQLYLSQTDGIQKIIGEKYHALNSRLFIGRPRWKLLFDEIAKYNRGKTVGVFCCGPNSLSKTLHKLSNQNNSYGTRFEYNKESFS

As for `C=CCN1C(=O)[C@@]2(O[C@@H](CCO)[C@H]([Si](C)(C)c3ccc(OC)cc3)[C@H]2C)c2cc(N3C(=O)c4cccc5cccc3c45)ccc21`, the composite z-score in assay [1] was -0.1; in assay [5], 0.168; in assay [6], 0.017; with Torsin-1A (Homo sapiens) [7], 0.408; in the assay with Torsin-1A (Homo sapiens) [8], 0.579; in assay [9], 0.567. Further, in assay [11], the composite z-score came to 0.0313. Further, the z-score in assay [2] is -7.95 (inactive); in assay [3] it was 22.3 (active); in [4] it was -4.22 (inactive); in [10] it was 1.29 (inactive); in [12] it was 24.5 (active); in assay [13], 9.43 (active). For the same molecule, the z-score in assay [14] is 0.0469 (inactive); in [15], 2.56 (inactive); in assay [16], 0.0438; in assay [17], -0.167 (inactive); in assay [18] it was 0.606 (inactive); in assay [19], 1.25. Further, the z-score in assay [20] was -3.04.

In the case of `C[N+](C)(C)CCCC[C@@H]1NC(=O)[C@@H]2C[C@H](C(=O)NCCCCCNC(=O)CS)[C@H](c3ccc(O)cc3)N2C1=O`, the composite z-score in assay [1] is 0.684; in [5] it was -0.101; in assay [6], -0.128; with Torsin-1A (Homo sapiens) [7], 0.348; with Torsin-1A (Homo sapiens) [8], 0.305; in assay [9], 1.42. In assay [11], this molecule gave a composite z-score of -0.0536. Besides, the z-score was -0.244 (inactive) in assay [2]; -0.398 (inactive) in assay [3]; -0.757 (inactive) in assay [4]; 1.18 (inactive) in [10]; 0.453 (inactive) in [12]; -1.65 (inactive) in [13]. Also, the z-score in [14] was -4.23 (inactive); in [15], -2.4 (inactive); in assay [16] it was 1.4; in assay [17] it was 0.621 (inactive); in assay [18], 0.774 (inactive); in [19], 2.12. For the same molecule, the z-score in assay [20] was -0.215.

For `[N-]=[N+]=Nc1ccccc1[C@H]1OC(c2ccc(OCCCO)cc2)=N[C@@]1(Cc1ccccc1)C(N)=O`, the composite z-score in assay [1] came out at 0.792; in assay [5], 1.92; in assay [6] it was 0.329; with Torsin-1A (Homo sapiens) [7], 0.596; with Torsin-1A (Homo sapiens) [8] it was 0.622; in [9], 0.281. This molecule yielded a composite z-score in assay [11] of 0.752. The z-score was -3.44 (inactive) in [2]; 0.862 (inactive) in [3]; -1.89 (inactive) in assay [4]; 1.99 (inactive) in assay [10]; 31.6 (active) in assay [12]; 28.4 (active) in assay [13]. For the same molecule, the z-score in assay [14] was 1.64 (inactive); in assay [15], 7.66 (inactive); in assay [16], 1.8; in [17], -1.71 (inactive); in assay [18], 0.363 (inactive); in assay [19], -0.45. The z-score in assay [20] is -0.297.

In the case of `C=CCN1C(=O)[C@@]2(O[C@@H](CCn3cc(CCO)nn3)[C@H]([Si](C)(C)c3ccc(OC)cc3)[C@H]2C)c2cc(N3C(=O)c4cccc5cccc3c45)ccc21`, the composite z-score in [1] came to 0.662; in [5], 0.854; in assay [6] it was 0.0377; with Torsin-1A (Homo sapiens) [7], 0.311; with Torsin-1A (Homo sapiens) [8], 0.615; in [9], 0.802. In [11], the composite z-score was found to be 0.0318. Besides, the z-score in assay [2] is -7.17 (inactive); in assay [3], 37.8 (active); in assay [4] it was -3.77 (inactive); in assay [10] it was 2.05 (inactive); in assay [12], 16.4 (active); in [13], 3.97 (inactive). Moreover, the z-score is -0.551 (inactive) in assay [14]; 1.5 (inactive) in [15]; 0.905 in [16]; 0.576 (inactive) in assay [17]; 1.11 (inactive) in assay [18]; -0.148 in [19]. Moreover, the z-score in assay [20] was -4.11.

Take `NC(=O)N1C(=O)C2C(C1=O)C1C=C(c3ccc(CO)cc3)C2C(C2CC2)N1Cc1cc2c(cc1Br)OCO2` (stereo not given): the composite z-score in assay [1] is 0.0262; in assay [5], 0.368; in [6], 0.134; with Torsin-1A (Homo sapiens) [7] it was 0.32; in the assay with Torsin-1A (Homo sapiens) [8], 0.127; in assay [9], 1.39. Moreover, the composite z-score in assay [11] worked out at 0.0671. For the same molecule, the z-score was -1.15 (inactive) in [2]; 7.31 (inactive) in assay [3]; -1.34 (inactive) in assay [4]; 0.737 (inactive) in [10]; 14.4 (active) in assay [12]; 0.537 (inactive) in assay [13]. Besides, the z-score in assay [14] was -0.429 (inactive); in assay [15], -1.43 (inactive); in assay [16], 0.215; in [17] it was 2.92 (inactive); in assay [18], 1.48 (inactive); in [19], -0.201. In addition, the z-score in [20] was 0.485.
